Screens: PubChem BioAssay, National Center for Advancing Translational Sciences (NCATS)
DT40 TDP1 no CPT – qHTS for Inhibitors of human tyrosyl-DNA phosphodiesterase 1 (TDP1): qHTS in cells in absence of CPT; DT40 Tdp1-/- hTDP1 cells, no CPT, ATP luminescence, 48 h; Potency, µM (doses to about 46.2 µM), without a hit: top-dose activity change, negative = growth inhibition, hits mostly inhibitors; actives 15% (n = 420,000); AID 686978, 2013; also: nearly all actives have a fitted effect of over 55% in size
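Chicken DT40 Tdp1-/- cells stably complemented with human TDP1 were seeded at 400 cells/well with DMSO in place of 20 nM camptothecin. After compound pinning, cells grew at least 48 hr at 37 °C; viability read by CellTiter-Glo luminescence.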
TDP1 cell CPT – DT40-hTDP1 cell growth loss with CPT; AID 686979; chicken DT40 Tdp1-/-;hTDP1 cells + 20 nM CPT, ATP luminescence, 48 h; actives 12% (n = 420,000); Potency, µM (titrated, usually from 46.2 µM), inactives show at the top dose activity change, negative = growth inhibition, usual class: inhibitors; also: nearly all actives have a fitted effect of over 55% in size
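Chicken DT40 Tdp1-/- cells stably complemented with human TDP1 were seeded at 400 cells/well in medium containing 20 nM camptothecin, exposed to pin-transferred compounds, and grown at 37 °C for at least 48 hr. Viability was read as ATP luminescence.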
RORgamma inh – ROR gamma (mouse) transcription inhibition | actives 5.4% (n = 310,000) | Potency, µM (highest dose often 53.6 µM), for the others: at the highest dose activity change, negative = inhibition, most hits filed as inhibitors | Drosophila S2 Gal4-RORgamma UAS-luciferase reporter, 20 h | P51450; also: nearly all actives have a fitted effect of over 60% in size
Target sequence (P51450 whole entry, looked up, the tested form may be a part): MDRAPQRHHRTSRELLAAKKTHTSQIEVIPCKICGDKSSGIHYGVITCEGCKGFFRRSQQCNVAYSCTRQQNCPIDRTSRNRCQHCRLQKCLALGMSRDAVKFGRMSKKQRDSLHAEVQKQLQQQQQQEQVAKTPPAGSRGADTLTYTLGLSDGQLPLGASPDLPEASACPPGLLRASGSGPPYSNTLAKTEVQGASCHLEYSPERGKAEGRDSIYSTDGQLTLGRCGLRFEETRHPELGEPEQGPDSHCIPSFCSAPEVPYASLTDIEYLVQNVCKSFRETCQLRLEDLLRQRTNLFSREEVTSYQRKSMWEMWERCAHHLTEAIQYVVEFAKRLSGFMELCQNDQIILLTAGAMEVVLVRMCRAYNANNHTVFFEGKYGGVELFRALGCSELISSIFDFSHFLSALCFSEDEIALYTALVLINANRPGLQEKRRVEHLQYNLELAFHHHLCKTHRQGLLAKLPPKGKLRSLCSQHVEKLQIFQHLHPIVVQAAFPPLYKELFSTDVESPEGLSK
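A Gal4/UAS one-hybrid system in insect cells: metallothionein-promoter Gal4–ROR gamma fusion plus Photinus luciferase reporter. Copper sulfate 700 uM final, 20 hr ambient incubation, luminescent detection after 10 min with reagent.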
Gal4-VP16 FLuc – Gal4-VP16 reporter inhibition counter-screen; Drosophila S2 Gal4-VP16 UAS-luciferase, luminescence, 20 h; Potency, µM (doses to about 53.6 µM), for inactives: at the top dose activity, negative = inhibition, most hits filed as inhibitors; AID 2546; actives 3.5% (n = 310,000);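 also: Gal4-VP16 expression switched on by copper sulfate through the metallothionein promoter; nearly all actives have a fitted effect of over 50% in size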
TDP1 inh – TDP1 (human) enzyme inhibition | Q9NUW8 | recombinant TDP1, AlphaScreen DNA substrate cleavage | Potency, µM (series often up to 130 µM), for inactives: top-dose activity change, negative = inhibition, most hits filed as inhibitors | actives 0.28% (n = 350,000) | AID 485290; also: nearly all actives have a fitted effect of over 40% in size
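Steps: enzyme plus compound, 15 min RT; add biotin/phosphotyrosine-FITC oligonucleotide (15 nM final), react 5 min; add donor/acceptor beads (10 ug/ml final), 10 min; read AlphaScreen. Tdp1 at 1 nM final.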
The depositor's hits bear a star; ? = inconclusive; / = no result given; [ ] = dose if it differs, or a comment. Most compounds without a hit are left out; they make up all but 19% or so of the library. Calls follow the shape of the dose curve; as a rule, active = well fitted curve in the direction sought with a large enough effect; inconclusive = small, poorly fitted or top-dose-only effect, or another doubt; inactive = no such curve, though single readings can be large; an effect the other way counts as inactive or inconclusive. % is scaled to controls: 0 for no effect and ±100 for the full control effect; potency is read from the fitted curve at half-maximal effect.

SMILES | DT40 TDP1 no CPT | TDP1 cell CPT | RORgamma inh | Gal4-VP16 FLuc | TDP1 inh
COc1ccc([C@H]2CC(=O)C=C(c3ccccc3)C2)cc1OC | ? | ? | / | / | 2%
Cc1cccc(N2CCN(C(=O)CN3CCOc4ccccc43)CC2C)c1 (centres undefined) | ? | 23µM* | 12% | -2% | 4%
O=C1CCC(C(=O)NCc2ccccc2)N1 (centres undefined) | 5% | 21% | 2% | -2% | /
COc1ccccc1N1CCN(C(=O)CCS(=O)(=O)c2cc(Br)cc3c2N(C(=O)C2CC2)CC3)CC1 | ? | 16µM* | / | / | 5%
O=C(CN(C(=O)CNC(=O)c1cccs1)c1ccccc1)NC1CCCCC1 | 0% | 8% | -23% | -3% | -1%
CCOC(=O)C(=O)Nc1ncc(Cl)s1 | -1% | ? | -2% | -3% | /
Cc1cc(NC(=O)CCS(=O)(=O)c2cc3c4c(c2)CCN4C(=O)CC3)ccc1Br | -1% | 1% | / | / | 3%
Cc1ccccc1NC(=O)c1cc2c(-c3ccccc3)nn(-c3ccccc3)c2s1 | / | / | / | / | 6%
Cc1cc(C)nc(SC2CC(=O)N(c3ccc(Cl)cc3)C2=O)n1 (centres undefined) | 21µM* | ? | 14µM* | -86% | /
Cc1cccc(NC(=O)CNCC(=O)Nc2cccc(C)c2C)c1C | 2% | 0% | 10% | -9% | /
CC(C)Sc1ncc(Cl)c(C(=O)N(Cc2ccc(N(C)C)cc2)C2CCS(=O)(=O)C2)n1 (centres undefined) | ? | 16µM* | / | / | 2%
Cc1nc(Nc2ccccc2)[nH]c(=O)c1CCC(C)C | ? | 7.3µM* | 19% | ? | 7%
c1ccc(CCc2nn3c(Cn4cnc5ccccc54)nnc3s2)cc1 | 18µM* | 18µM* | 43% | -5%[0.365 µM] | -3%
COc1ccc2c(c1)CCc1c(C(=O)Nc3ccc(OC)c(OC)c3)noc1-2 | ? | ? | 1.4µM* | ? | 4%
Cc1ccc(C(=O)N2CCc3cc(CNC(=O)CCc4ccccc4)ccc32)cc1 | ? | ? | / | / | 3%
COC(=O)CSc1nc(N)c2c3c(sc2n1)C(c1ccccc1)SC(c1ccccc1)C3 (centres undefined) | 2.6µM* | 4.1µM* | 10µM* | 11µM* | 8%
COC(=O)NC(c1ccccc1)C(C#N)C(=O)OC (centres undefined) | / | / | -16%[10 µM] | -3%[10 µM] | 8%[21 µM]
COc1ccc(CCC(C)NCCc2ccc(Cl)cc2Cl)cc1 (centres undefined) | 23µM* | ? | -30% | -11% | 5%
COc1cc2cc(CCOC(=O)c3ccc(C#N)cc3)oc(=O)c2cc1OC | -30% | ? | / | / | 1%
CCNC(=O)c1cc2c(c(-c3cccc(-c4cccc(C(=O)N(C)C)c4)c3)n1)[C@@H](CCO)N(S(=O)C(C)(C)C)C2 (some centres undefined) | 21µM* | ? | / | / | /
O=C(CN1CCC(C(=O)c2ccc3c(c2)OCCO3)CC1)NCc1ccccc1 | ? | ? | -7% | -6% | 6%
CCOc1cc(C(=O)NC)cc(Br)c1OC | -11% | 20% | -4% | -7%[10 µM] | 3%
CCN(CC)CC1CN(N=Cc2ccc([N+](=O)[O-])o2)C(=O)O1 (centres undefined) | 16µM* | 15µM* | / | / | /
Cc1cccc(OCC(=O)O/N=C(\N)c2ccccn2)c1C | -15% | -5% | -6% | 4% | 5%
Cc1cc(C)cc(N=Cc2ccc([N+](=O)[O-])s2)c1 | 2.6µM* | 2.6µM* | ? | 18µM* | 0%
SMILES | DT40 TDP1 no CPT | TDP1 cell CPT | RORgamma inh | Gal4-VP16 FLuc | TDP1 inh
Cc1ccc(Cl)cc1N1CCN(C(=O)Cn2ncc3c4ccccc4n(C)c3c2=O)CC1 | -1% | 6% | / | / | -3%
Cc1cccc(CN2C(=O)CCSc3ccc(Cl)cc32)c1 | 10µM* | ? | 35% | -9% | 2%
CNC(=S)NNC(=O)CCn1nc(C)c(Br)c1C | ? | ? | 0.63µM* | 4µM* | 5%
O=C(O)[C@@H]1CC(O)CN1C(=O)CCc1c[nH]c2ccccc12 (some centres undefined) | -3% | -13% | 33% | 4% | /
CCCCNC(=O)COC(=O)c1c2c(nc3ccccc13)CCC2 | ? | -20% | 35% | -3% | -15%
COc1ccc(-c2noc(CN3CCC(Cc4ccccc4)CC3)n2)cc1 | -20% | -11% | ? | 0% | 2%
CCc1c(C)c2cc3c(c(C)c2oc1=O)OCN(CCc1ccccc1F)C3 | 16µM* | 13µM* | / | / | 4%
COc1ccc(OC)c(NC(=O)CSc2c3c(nc4ccccc24)CCCC3)c1 | 7.3µM* | ? | / | / | 7%
CCN(CC)c1cc(C)c2cc(NC(=O)c3ccccc3OC)ccc2n1 | 16µM* | ? | ? | ? | -2%
CCOC(=O)c1c(-c2ccc(OC)cc2)nc2nonc2c1N | 2.6µM* | ? | 42% | 5% | 3%[56.1 µM]
CC(=O)Nc1ccc(C(=O)OCC(=O)NCc2ccccc2)cc1 | 21µM* | ? | 6% | -5% | -8%
c1ccc2nc(-c3ccncc3)ccc2c1 | -24% | -20% | -40% | 1% | -6%
COCCCn1cc(C(=O)c2cc(Br)ccc2O)cc(C#N)c1=O | ? | ? | ? | -2%[10 µM] | 3%
COc1ccc(-c2nc3c(c4c2C[C@H](c2ccccc2)OC4)CN(C(=O)C2CCCCC2)CC3)c(C)c1 | / | / | / | / | 11%[12.3 µM]
CCOc1ccc(C(=O)NCC2CCCO2)cc1OCC (centres undefined) | -1% | 9% | -9% | 0% | 7%
Oc1oc(-c2ccccc2)nc1/C=N/c1nccs1 | -1% | -24% | 16µM* | ? | 4%
NC(Cc1ccc2nonc2c1)C(=O)O (centres undefined) | 0% | -6% | -39% | 2% | 0%
CCS(=O)(=O)N1N=C(c2ccccc2)CC1c1ccc2nccnc2c1 (centres undefined) | 10µM* | ? | 78% | -17% | 8%
CCCCS(=O)(=O)c1sc2nc3c(cc2c1N)CCCC3 | 23µM* | 12µM* | ? | ? | -4%
CCCC(=O)C1=C(c2ccccc2)C(C#N)(C#N)C(C#N)=C1N | 15µM* | 18µM* | 14% | 3% | 9%
COCc1c(C(=O)OCC(=O)c2c(N)n(CC(C)C)c(=O)n(C)c2=O)oc2ccccc12 | 21µM* | 18µM* | -2% | -8% | 6%
O=C(Nc1cccc(Cl)c1)c1cc(S(=O)(=O)N2CCCc3ccccc32)ccc1F | 4.1µM* | 10µM* | / | / | 5%
